Measured values as given in the supplement of paper PMC10600219.
Where a name gives a salt, the structure may show the parent alone. Whole data set: some 2,800 compounds, median “cell viability relative to vehicle” near 1.1, cut for the lowest 2% near 0.19. Only a selection was taken, and the lowest values are over-represented in it overall.

Tested on: NCI-H2228 parental
Assay: cell viability relative to vehicle (fraction of vehicle); NCI-H2228 is an ALK-positive lung cancer line and DTP means drug-tolerant persister; higher = less growth inhibition
Settings: 100 nM; treatment time 6 days
How it was run: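 Each value is viability relative to vehicle-treated cells, measured as ATP with the CellTiter-Glo 3D Cell Viability Assay. Parental NCI-H2228 cells and drug-tolerant persisters (1000 nM targeted drug, 13 days) in 384-well plates received the 3114-agent TargetMol anti-cancer compound library at 100 nM, or DMSO, and were read 6 days later.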

**Q.** For `CC1=C[C@]2(O)O[C@@]3(CC2=C(C)C)[C@@H](C)CC[C@@H]13` [Curcumenol], which cell viability is on record?
**A.** 1.1

**Q.** How did the cell viability turn out when `CC(=O)O[C@@H]1C[C@H](O)[C@@]23CO[C@@H](O)[C@]1(C)[C@@H]2C[C@@H](O)[C@]1(C)[C@@H]3C(=O)[C@H](OC(C)=O)[C@@]2(C)[C@H](c3ccoc3)C[C@H]3O[C@]321` [Toosendanin] was run?
**A.** 0.147

**Q.** With `CC(=O)O[C@H]1CC(=O)OC(C)(C)[C@@H]2CC(=O)[C@]3(C)[C@H](CC[C@@]4(C)[C@@H](c5ccoc5)OC(=O)[C@H]5O[C@]543)[C@@]12C` [Nomilin] as the molecule, how does the cell viability read?
**A.** 1.13

**Q.** With `CC(C)=CCC(OC(=O)C=C(C)C)C1=CC(=O)c2c(O)ccc(O)c2C1=O` (stereo not drawn) [beta, beta-dimethylacrylshikonin] as the molecule, how does the cell viability read?
**A.** 1.03

**Q.** `CC1(C)CC[C@]2(C(=O)O)CC[C@]3(C)C(=CC[C@@H]4[C@@]5(C)CCC(=O)C(C)(C)[C@@H]5CC[C@]43C)[C@@H]2C1` [Oleanonic Acid] was tested. Which cell viability did it give?
**A.** 1.12

**Q.** Which cell viability does the source give for `COCCN1CCN(Cc2ccc(-c3n[nH]c4c3C(=O)c3c(NC(=O)NN5CCOCC5)cccc3-4)cc2)CC1` here?
**A.** 0.253

**Q.** For `O=C(NC1CCOCC1)c1ccc(-c2cc(-c3c[nH]nc3-c3ccccn3)ccn2)cc1`, which cell viability is on record?
**A.** 1.01

**Q.** With `O=C(Nc1c[nH]nc1-c1nc2ccc(CN3CCOCC3)cc2[nH]1)NC1CC1` as the molecule, how does the cell viability read?
**A.** 0.106

**Q.** `CCCCCCCCNc1cc(=O)[nH]c(=O)[nH]1` was tested. Which cell viability did it give?
**A.** 1.01

**Q.** For `CCC(=O)Oc1ccc2c(c1)CCC1C2CCC2(C)C(OC(=O)CC)CCC12` (stereo not drawn) [17-Beta-Estradiol-3,17-Dipropionate], which cell viability is on record?
**A.** 1.24

**Q.** For `CCCOc1ccc(CCc2nc3cc(-c4c(C)noc4C)ccc3n2CCN2CCOCC2)cc1` [PF-CBP1 hydrochloride], which cell viability is on record?
**A.** 1.06

**Q.** `O=C(Nc1ccc(OC(F)(F)Cl)cc1)c1cnc(N2CC[C@@H](O)C2)c(-c2cc[nH]n2)c1` [Asciminib] was tested. Which cell viability did it give?
**A.** 1.11

**Q.** Which cell viability does the source give for `NC(=O)Cc1cc[nH]n1` [1H-Pyrazole-3-acetamide] here?
**A.** 0.268

**Q.** How did the cell viability turn out when `CONC(=O)Nc1ccc(-c2sc3c(c2CN(C)Cc2ccccc2)c(=O)n(-c2ccccc2)c(=O)n3Cc2c(F)cccc2F)cc1` [Sufugolix] was run?
**A.** 0.979

**Q.** For `CN1CCN(Cc2ccc(Nc3ncc(Cl)c(Nc4ccccc4S(=O)(=O)N(C)C)n3)cc2)CC1`, which cell viability is on record?
**A.** 0.0869

**Q.** `CNS(=O)(=O)c1ccccc1Nc1nc(Nc2ccc(N3CCN(C)CC3)cc2OC)ncc1Cl` [ALK inhibitor 2] was tested. Which cell viability did it give?
**A.** 0.448

**Q.** `COc1cc(N2CCC(N3CCN(C)CC3)CC2)ccc1Nc1ncc(Cl)c(Nc2ccccc2S(=O)(=O)C(C)C)n1` was tested. Which cell viability did it give?
**A.** 0.421

**Q.** How did the cell viability turn out when `O=C(/C=C/c1ccc(O)cc1)C1=C(O)C(O)([C@@H]2O[C@H](CO)[C@@H](O)[C@H](O)[C@H]2O)C(O)=C([C@@H]2O[C@H](CO)[C@@H](O)[C@H](O)[C@H]2O)C1=O` (stereo not given in full) [Hydroxysafflor yellow A] was run?
**A.** 1.07

**Q.** Which cell viability does the source give for `CCOCc1nc2c(N)nc3ccccc3c2n1CC(C)(C)O` [Resiquimod] here?
**A.** 1.06

**Q.** For `O=C(Nc1cccc(-c2ccccc2)c1)OC1CCCCC1`, which cell viability is on record?
**A.** 1.01

**Q.** `COc1ccc(CCc2cc(OC)c(OC)c(OC)c2)cc1O` [Erianin] was tested. Which cell viability did it give?
**A.** 0.335

**Q.** Which cell viability does the source give for `O=C(Nc1ccc(CN2CCOCC2)cc1)c1ccc(-c2cccc(Cl)c2)o1` here?
**A.** 0.775

**Q.** With `CCNC(=O)c1noc(-c2cc(C(C)C)c(O)cc2O)c1-c1ccc(CN2CCOCC2)cc1` [Luminespib] as the molecule, how does the cell viability read?
**A.** 0.0552

**Q.** Which cell viability does the source give for `CCNC(=O)c1noc(-c2cc(Cl)c(O)cc2O)c1-c1ccc(OC)cc1` here?
**A.** 0.237

**Q.** With `CC1(C)CC[C@]2(C(=O)O)CC[C@]3(C)C(=CC[C@@H]4[C@@]5(C)CC[C@H](O[C@@H]6O[C@H](C(=O)O)[C@@H](O)[C@H](O[C@@H]7OC[C@@H](O)[C@H](O)[C@H]7O)[C@H]6O)C(C)(C)[C@@H]5CC[C@]43C)[C@@H]2C1` [Momordin Ic] as the molecule, how does the cell viability read?
**A.** 1.1

**Q.** For `C[C@@]1(CO)C[C@@H](O)C[C@@]2(C)[C@@H]3CC[C@](C)([C@@H](O)CO)C=C3CC[C@H]12` [Kirenol], which cell viability is on record?
**A.** 1.1

**Q.** `Cc1c(CN2CCN(c3cccc(C(F)(F)F)c3)CC2)cc(-c2ccccc2)n1NC(=O)c1ccncc1` [Sudoterb free base] was tested. Which cell viability did it give?
**A.** 1.05

**Q.** For `Cc1ccc([N+](=O)[O-])cc1S(=O)(=O)N(C)/N=C/c1cnc2ccc(Br)cn12`, which cell viability is on record?
**A.** 0.165

**Q.** `Cc1ccc([N+](=O)[O-])cc1S(=O)(=O)N(C)/N=C/c1cnc2ccc(Br)cn12` [PIK-75  hydrochloride] was tested. Which cell viability did it give?
**A.** 0.153

**Q.** How did the cell viability turn out when `Cc1ccccc1C(C(=O)NC1CCCCC1)N(C(=O)Cn1cnc2ccccc21)c1cccc(F)c1` (stereo not given) was run?
**A.** 1.19

**Q.** With `CN1CCN(c2ccc(OC(F)(F)F)c(Nc3ncc4c(n3)-c3c(c(C(N)=O)nn3CCO)CC4)c2)CC1` as the molecule, how does the cell viability read?
**A.** 0.168

**Q.** `CCC(=O)Nc1cccc(Oc2nc(Nc3ccc(N4CCN(C)CC4)cc3OC)ncc2Cl)c1` was tested. Which cell viability did it give?
**A.** 1.22

**Q.** `C=CC(=O)Nc1cccc(Oc2nc(Nc3ccc(N4CCN(C)CC4)cc3OC)ncc2Cl)c1` was tested. Which cell viability did it give?
**A.** 1.19

**Q.** How did the cell viability turn out when `CCCCc1nc2ccc(NC(=O)NC3CCCCC3)cc2n1Cc1ccc(-c2ccccc2C(=O)O)cc1` was run?
**A.** 1.08

**Q.** Which cell viability does the source give for `Cc1cc2cc(Oc3ccnc(Nc4cccc(CS(=O)(=O)NCCN(C)C)c4)n3)ccc2[nH]1` [Sulfatinib] here?
**A.** 1.03

**Q.** `Cc1nc(=O)c2cc(CN(C)c3ccc(C(=O)N[C@@H](CCC(=O)O)C(=O)O)s3)ccc2[nH]1` [Raltitrexed] was tested. Which cell viability did it give?
**A.** 0.151

**Q.** For `CN(Cc1cnc2nc(N)nc(N)c2n1)c1ccc(C(=O)N[C@@H](CCC(=O)O)C(=O)O)cc1` [Methotrexate], which cell viability is on record?
**A.** 0.375

**Q.** `Nc1nc(=O)c2c([nH]1)NCC(CNc1ccc(C(=O)N[C@@H](CCC(=O)O)C(=O)O)cc1)N2C=O` (stereo not given in full) [Calcium folinate] was tested. Which cell viability did it give?
**A.** 1.08

**Q.** With `COc1cc(/C=C/CO)cc(OC)c1O[C@@H]1O[C@H](CO)[C@@H](O)[C@H](O)[C@H]1O` [eleutheroside-b] as the molecule, how does the cell viability read?
**A.** 1.13

**Q.** Which cell viability does the source give for `CCCCNNC(=O)c1ccc(-c2cccc(F)c2F)cc1` here?
**A.** 1.03

**Q.** `COc1cc(/C=C/C(=O)NCCn2c(C(F)(F)F)cc3ccccc32)cc(OC)c1OC` was tested. Which cell viability did it give?
**A.** 1.05

**Q.** With `COc1cc(CCC(=O)CC(=O)CCc2ccc(O)c(OC)c2)ccc1O` [Tetrahydro Curcumin] as the molecule, how does the cell viability read?
**A.** 1.03

**Q.** `CS(=O)(=O)Nc1cc(-c2ccc3ncnc(Nc4ccc(F)c(Cl)c4)c3c2)cnc1Cl` was tested. Which cell viability did it give?
**A.** 1.08

**Q.** How did the cell viability turn out when `CCCS(=O)(=O)Nc1ccc(F)c(C(=O)c2c[nH]c3ncc(-c4ccc(Cl)cc4)cc23)c1F` [Vemurafenib] was run?
**A.** 1.2

**Q.** Which cell viability does the source give for `COc1ncc(-c2ccc3nccc(-c4ccnnc4)c3c2)cc1NS(=O)(=O)c1ccc(F)cc1F` [Omipalisib] here?
**A.** 0.148
